# Experimental data from PubChem BioAssay AID624170 (National Center for Advancing Translational Sciences (NCATS), 2012).
# Out of some 410,000 compounds screened, about 850 (0.21%) were called active. Another 2% or so got no clear call; they are omitted. This is one part of a sample in which actives are shown more often than they occur. Values without a mark were called inactive. The call rests on the fitted dose curve; in most records, active means well fitted inhibition curve with a large enough effect; inconclusive means small, poorly fitted or top-dose-only effect, or another doubt; inactive means no such curve, though single readings can be large or run the other way.
# Target: Glutaminase kidney isoform, mitochondrial (Homo sapiens) (UniProt O94925)
# Sequence (O94925 whole entry, looked up, canonical isoform): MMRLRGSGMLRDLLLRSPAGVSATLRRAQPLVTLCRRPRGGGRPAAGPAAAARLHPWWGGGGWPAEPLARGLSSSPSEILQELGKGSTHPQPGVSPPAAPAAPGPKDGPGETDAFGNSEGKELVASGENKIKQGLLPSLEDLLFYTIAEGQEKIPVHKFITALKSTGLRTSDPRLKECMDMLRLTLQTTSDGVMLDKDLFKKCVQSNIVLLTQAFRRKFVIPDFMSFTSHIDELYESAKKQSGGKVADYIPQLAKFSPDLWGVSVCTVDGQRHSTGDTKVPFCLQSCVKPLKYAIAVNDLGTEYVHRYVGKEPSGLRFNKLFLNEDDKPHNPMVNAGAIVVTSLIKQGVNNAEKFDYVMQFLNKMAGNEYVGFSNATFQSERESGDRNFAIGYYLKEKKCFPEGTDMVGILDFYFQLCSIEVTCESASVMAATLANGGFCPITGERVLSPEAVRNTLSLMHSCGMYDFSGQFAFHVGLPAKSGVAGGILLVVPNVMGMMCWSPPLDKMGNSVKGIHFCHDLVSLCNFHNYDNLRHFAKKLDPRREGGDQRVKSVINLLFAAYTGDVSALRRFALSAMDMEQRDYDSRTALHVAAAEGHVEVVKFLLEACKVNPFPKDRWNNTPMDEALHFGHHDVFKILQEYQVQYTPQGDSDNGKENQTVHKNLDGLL
# Assay: qHTS for Inhibitors of Glutaminase (GLS)
# Settings: GLS enzymatic activity, qHTS titration; series mostly up to 45.5 µM; activity change, negative = inhibition: at the top concentration
# Procedure, shortened: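 Read-out is an Amplex red fluorescence increase coupled through glutamate oxidase and HRP, measured before and after 30 min room-temperature incubation. hKGA is in 45 mM KH2PO4 (pH 8.2) with 0.02% Tween-20; glutamine added as 1mM solution.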
# On the % scale 0 is the no-effect control and ±100 the full control effect; potency means the concentration at half of the fitted maximal effect.
Compound,"activity change, negative = inhibition",Potency
COc1ccc2c(C)c(CCC(=O)NCc3ccc(OC)c(OC)c3)c(=O)oc2c1,-10.3%,–
CCN(CC)C(=O)CSc1nc2ccsc2c(=O)n1Cc1ccccc1Cl,-27.1%,–
CC1(C)NC(=O)N(CC(=O)Nc2ccc(-c3ccccc3)cc2)C1=O,-0.741%,–
Cc1cccc(C)c1N1CCN(S(=O)(=O)N2CCCCC2)CC1,-2.26%,–
O=S(=O)(/C=C/c1ccccc1)N1CCNCC1,-5.7%,–
Cc1ccc(CN2CCC(CNC(=O)c3cnn(-c4ccccc4Cl)c3C3CCN(C(=O)OC(C)(C)C)CC3)CC2)cc1,4.11%,–
COc1ccc(C)cc1N(C)C(=O)c1c(C)oc2ncnc(N3CCOCC3)c12,1.19%,–
COc1ccc2c(c1)C(=O)Nc1cc(Cl)ccc1N2,–,12.6 µM (active)
CC1(C)OC2CO[C@]3(COS(N)(=O)=O)OC(C)(C)OC3C2O1 (stereo partly drawn),0.642%,–
CCC1CCCCN1C(=O)CSc1nc2c(c(=O)n(C)c(=O)n2C)n1C (stereo not drawn),1.32%,–
O=C(CCCCn1c(=O)c2ccccc2n(CC(=O)Nc2cccc(C(F)(F)F)c2)c1=O)NCc1ccc2c(c1)OCO2,2.14%,–
CCOc1cc2[nH]c(=S)n(Cc3ccc(C(=O)N4CCN(C)CC4)cc3)c(=O)c2cc1OCC,4.65%,–
C=C1C(=CC=C2CCC[C@]3(C)[C@@H]([C@H](C)C=C[C@H](C)C(C)C)CC[C@@H]23)C[C@@H](O)C[C@@H]1O,-1.61%,–
COc1ccc(/C=N/NC(=O)Cn2cc(C(F)(F)F)ccc2=O)cc1,6.71%,–
CCOc1ccc(N(CC)C(=O)c2cc3c(=O)oc4ccccc4c3s2)cc1,2.89%,–
CC(=O)Oc1ccccc1C(=O)Nc1ncc([N+](=O)[O-])s1,-1.98%,–
O=C1C(c2[nH]c3ccccc3c2O)=Nc2ccccc21,-15.6%,–
CCOc1cccc2c1N[C@@H](c1ccc(C(=O)O)cc1)[C@H]1CC=C[C@@H]21,–,3.98 µM (active)
CN(C)CCCSc1ccccc1NC(=O)/C=C/c1ccccc1,14.7%,–
CCOC(=O)c1ccc(NC(=O)CCn2cnnn2)cc1,-0.58%,–
C/C=C1\C2C=C(C)CC1(N)c1ccc(=O)[nH]c1C2 (stereo not drawn),-5.74%,–
C/C=C/C=N/NC(=O)c1ccncc1,-0.188%,–
CCOC(=O)C1Nc2ccc(C(F)(F)F)cc2C2C=CCC12 (stereo not drawn),4.03%,–

Compound,"activity change, negative = inhibition",Potency
COc1cc(Cl)c(C)cc1Nc1nnc(-n2nc(C)cc2C)c2ccccc12,-3.1%,–
COc1cc(OC)c(S(=O)(=O)Nc2ccccc2C(=O)O)cc1S(=O)(=O)Nc1ccccc1C(=O)O,–,5.62 µM (active)
O=C(O)c1cccc(S(=O)(=O)Nc2ccc(O)cc2Sc2nc3ccccc3s2)c1,–,14.1 µM (active)
C=CC1=C(C(=O)O)N2C(=O)[C@@H](NC(=O)/C(=N/OCC(=O)O)c3csc(N)n3)[C@H]2SC1,–,12.6 µM (active)
CCOC(=O)c1ccc(NC(=O)C2CCN(S(=O)(=O)c3ccc4c(c3)CCCC(=O)N4)CC2)cc1,-4.81%,–
Cc1ccnc(SC2CC(=O)N(c3ccccc3)C2=O)n1 (stereo not drawn),-1.05%,–
CCOC(=O)c1sc(NC(=O)/C=C/c2ccc(C(C)C)cc2)c(C(=O)OCC)c1C,-11.1%,–
Cc1c(Cl)cccc1NC(=O)C1CCCN(C(=O)c2cnn(-c3ccccc3)c2-n2cccc2)C1 (stereo not drawn),17.7%,–
Cc1ccc(Cl)cc1N1CCN(C(=O)CN2C(=O)COc3ccc(S(=O)(=O)N4CCOCC4)cc32)CC1,-5.14%,–
CCCCCCCCCCCCCCCCO,-4.88%,–
CCOC(=O)c1c(C)oc2nc(C)nc(N3CCN(c4ccc(OC)cc4)CC3)c12,55.8%,–
CC(C)c1ccc(S(=O)(=O)Nc2ccc(O)c(Sc3nc4ccccc4s3)c2)cc1,25.5%,–
Cc1ccc(S(=O)(=O)n2nc(C)c(S(=O)(=O)N3CCCCCC3)c2C)cc1,4.66%,–
CCOC(=O)CSc1nc2c(c(=O)n(Cc3ccccc3Cl)c(=O)n2C)n1C,–,7.94 µM (active)
CN1C(=O)C[C@H](c2ccccc2)C1=O,4.96%,–
Nc1ccc2nc3c(=O)[nH]c(=S)[nH]c3nc2c1,–,3.16 µM (active)
COc1cccc(CC(=O)N2CCCC(CCC(=O)N3CCN(c4ccccn4)CC3)C2)c1 (stereo not drawn),-4.22%,–
CC(=O)NC(=O)c1ccccc1O,-5.45%,–
COc1ccc(C2/C(=C(/O)c3ccccc3)C(=O)C(=O)N2c2ncccn2)cc1OC (stereo not drawn),–,8.91 µM (active)
COc1ccnc(C[S@@](=O)[C@@H]2Nc3ccc(OC(F)F)cc3N2)c1OC,1.84%,–
COc1ccc(OC)c(-n2c(=S)[nH]c3cc(C(=O)N4CCCCC4)ccc3c2=O)c1,-3.96%,–
O=C(CC1Oc2ccccc2NC1=O)NCc1ccc(F)cc1 (stereo not drawn),-0.884%,–
O=C(Nc1ccccc1Cl)/C(Cl)=C(\Cl)S(=O)c1ccccc1 (stereo not drawn),–,1.78 µM (active)

Compound,"activity change, negative = inhibition",Potency
Oc1ccc(Cl)c2c1CCC2,2.44%,–
O=C(Cn1nc(C(=O)O)c2ccccc2c1=O)Nc1ccc(F)cc1,-9.16%,–
CC(=O)OC[C@H]1O[C@@H](O[C@H]2[C@H](O)[C@@H](OC(=O)c3ccccc3C(=O)O)[C@H](O)O[C@@H]2COC(C)=O)[C@H](O)[C@@H](OC(=O)c2ccccc2C(=O)O)[C@@H]1O,-14.9%,–
CC(=O)c1ccc(S(=O)(=O)NCCC(=O)N2CCN(c3ccccn3)CC2)cc1,0.816%,–
Cc1ccc(S(=O)(=O)N2CCc3cc(C(=O)Nc4ccc(Cl)cc4C)ccc32)cc1,0.0645%,–
CCCN(CCC)S(=O)(=O)c1ccc(C(=O)Nc2sc3c(c2C(=O)OC)CCN(CC)C3)cc1,4.53%,–
CCOc1ccc(NS(=O)(=O)c2ccc(N)cc2)nn1,-3.75%,–
COc1cccc(-c2coc3cc4oc(=O)c(CC(=O)O)c(C)c4cc23)c1,14.3%,–
Cc1ccc(S(=O)(=O)NC(=O)NN2C[C@H]3CCC[C@@H]3C2)cc1,-7.35% [at 20 µM],–
CCC(C)[C@@H](N)C(=O)O (stereo partly drawn),4.95%,–
CCNCCC(=O)N1c2ccccc2Sc2ccc(NC(=O)OCC)cc21,–,11.2 µM (active)
CCOc1cccc(/C=N/N2C(=O)CSC2=S)c1O,–,10 µM (active)
O=[N+]([O-])c1c(NCCO)cc(Sc2nc3ccccc3s2)c2nonc12,-18.5%,–
C[N+](C)(CCOc1ccccc1)Cc1cccs1 (tested in a mixture with another compound),-10.7%,–
Cc1cccc(CCNC(=O)c2ccc3c(c2)nc2n3CCC(C)C2)c1 (stereo not drawn),-1.52%,–
Cc1ccc(NC(=O)c2cc(S(=O)(=O)NCCC3=CCCCC3)ccc2F)cc1C,-13%,–
Cc1ccc(CN2CCc3nc(N4CCN(C)CC4)ncc3C2)cc1,21.7%,–
CCCCCCCCCc1ccc(OCCOCCOCCOCCOCCOCCOCCOCCOCCO)cc1,1.72%,–
CC(C)(O)c1ccccc1CC[C@H](SCC1(CC(=O)O)CC1)c1cccc(/C=C/c2ccc3ccc(Cl)cc3n2)c1,-5.05%,–
CC(=O)CC(c1ccccc1)C1C(=O)Oc2ccccc2C1=O (stereo not drawn),-1.12%,–
NCCCCC(N)C(=O)O (stereo not drawn),-2.86%,–
CCOc1cccc(CC(=O)N2CCc3c([nH]c4ccccc34)C2c2ccc(F)cc2)c1OCC (stereo not drawn),-4.77%,–
